For 62 compounds, Potency results are on record in PubChem BioAssay AID504467 (National Center for Advancing Translational Sciences (NCATS), 2011).

In all, about 330,000 compounds went through this assay and about 7,700 (2.3%) were called active. Roughly 26% stayed inconclusive and do not appear here. The call rests on the fitted dose curve; in most records, active means well fitted inhibition curve with a large enough effect; inconclusive means small, poorly fitted or top-dose-only effect, or effect the other way; inactive means flat fitted curve, though single readings scatter. The list comes from a sample in which actives are over-represented; it also holds similar structures and randomly drawn compounds. Where a call stands in place of a potency, no number is given.
Potency means the concentration at half of the fitted maximal effect.

The assay is described as follows: qHTS screen for small molecules that inhibit ELG1-dependent DNA repair in human embryonic kidney (HEK293T) cells expressing luciferase-tagged ELG1. Further: nearly all actives have a fitted effect of over 55% in size. The note with it: HEK293T ELG1-luciferase reporter, luminescence, 16 h, DNA damage induced by 5-fluorouridine; series mostly up to 46.1 µM. An excerpt:
NIH Molecular Libraries Probe Production Network [MLPCN] NIH Chemical Genomics Center [NCGC] MLPCN Grant: 1 R03 MH092164-01 Assay Provider: Kyungjae Myung, NHGRI, NIH Keywords: MLPCN, qHTS, NCGC, genotoxicity, cancer Assay Overview: Cancer cells divide rapidly compared to normal cells in the body. During cell division, cancer cells need to duplicate their genome by DNA replication. The failure of genome duplication leads to cancer cells' death. Therefore, inhibitors of DNA replication could specifically kill cancer cells. Based on this concept, many chemotherapeutic agents were developed and have been used to treat cancer patients. However, there are a limited number of agents available in the clinical setting, and some of those that do exist have low efficacy and severe side effects. Therefore, if we can find the compounds that effectively block DNA replication either by directly damaging DNA or by inhibiting other cellular mechanisms, the options for cancer treatment will be broadened. With this in mind, we developed a quantitative high-throughput ELG1-luciferase reporter gene assay. Small molecules that specifically block ELG1 function in response to DNA damage can be identified by monitoring the suppression of luciferase activity. Since ELG1 defines a pathway for repairing DNA damage, agents blocking ELG1 function can be used to sensitize cancer cells to chemotherapeutic agents whose mechanism of action involves the induction of DNA damage.
Assay Protocol Summary: For genotoxicity screening, 2,000 cells in 4 uL/well were dispensed into white, solid-bottom 1536-well plates using a solenoid-based dispenser. Following transfer of 1 uL 5-Fluorouridine and 23 nL compound or DMSO vehicle by a pin tool, the plates were incubated 16 hr at 37 °C and 5% CO2. 5 ul ONE-Glo (Promega) was then added to each plate and following a 30 min incubation at room temperature, luciferase activity was quantified on a ViewLux CCD-based plate reader.
Regarding `COc1ccc(C(=O)OCC(=O)c2ccc(C)c(S(=O)(=O)N3CCOCC3)c2)cc1OC`, the Potency is 10.3 µM (active).

Consider `Cc1ccc(S(=O)(=O)N2CCC(C(=O)OCC(=O)N(C)c3ccccc3)CC2)cc1C`, for which the Potency entry was “inactive”. `CC(Oc1ccc(F)cc1)C(=O)N1CCN(c2ncccn2)CC1` (configuration not stated): the Potency result was “inactive”.

Turning to `COc1ccc(C(=O)Nc2nc(-c3ccc(S(=O)(=O)N4CCOCC4)cc3)cs2)cc1`, the Potency was 11.6 µM (active). Take `CC(C)N(C(=O)CN1CCN(S(=O)(=O)c2ccc(Br)s2)CC1)C(C)C`: the Potency entry was “inactive”.

Regarding `COc1ccc2[nH]c3c(c2c1)CCN1C(=O)C(CC(=O)NCCCN(C)C)C[C@H](C(=O)N2CCOCC2)[C@@]31CCC1CCCC1` (some centres not stated), the Potency result is “inactive”.

Turning to `CCCN(CCC)CCNC(=O)c1cc2c(C)nc3ccccc3c2o1`, the Potency entry is “inactive”.

Turning to `O=C(NN=Cc1ccc(N2CCOCC2)cc1)c1cc2ccccc2cc1O`, the Potency result was “inactive”. Next, `Cc1ccc(-c2cc(C(=O)NC3CCN(Cc4ccccc4)CC3)c3ccccc3n2)cc1`: “inactive”; `Cc1ccc(NC(=O)C(C)OC(=O)Cc2c[nH]c3ccccc23)cc1S(=O)(=O)N1CCOCC1` (configuration not stated): 18.3 µM (active). Regarding `COc1ccc(C(=O)Nc2ccccc2C(=O)NCc2ccco2)cc1`, the Potency result is “inactive”. Next, `O=C(Cn1cnc2c(OCc3ccccc3)ncnc21)NCCCn1ccnc1`: “inactive”; `COc1ccc(CNC(=O)C[C@H]2C[C@H](C(=O)N3CCOCC3)[C@@]3(C)c4[nH]c5cc(CCC(=O)N(C)C)ccc5c4CCN3C2=O)cc1OC`: “inactive”. On to `C/C(=C\c1ccco1)CN1CCC(N2CCC(C(=O)N3CCOCC3)CC2)CC1`, for which the Potency result was “inactive”. With `COC(=O)c1c(NC(=O)CCCC(=O)O)sc2c1CCCCC2`, the Potency entry is “inactive”. As for `Cc1ccc(C(CC(=O)O)NC(=O)c2ccc(S(=O)(=O)N3CCCC3)cc2)cc1` (configuration not stated), the Potency entry was “inactive”. Regarding `CCCCc1ccc(NS(=O)(=O)c2cccc(C(=O)N3CCCN(C)CC3)c2)cc1`, the Potency entry is “inactive”. As to `O=C(Cn1ccc2cc(S(=O)(=O)N3CCCC3)ccc21)NCc1ccccc1`, the Potency entry was “inactive”.

As for `CCN(CC)c1ccc(/C=N/NC(=O)c2cnccn2)c(O)c1`, the Potency was 1.46 µM (active). For the compound `O=C(Nc1ccc2nc3n(c(=O)c2c1)CCCCC3)c1ccccc1Cl`, the Potency entry was “inactive”. Next, `COc1cc(NC(=O)C2=CC(c3ccco3)=NS(=O)(=O)N2C)cc(OC)c1OC`: “inactive”; `CCOC(=O)c1c(-c2ccccc2)csc1NC(=S)NC(=O)c1ccccc1`: “inactive”; `CC1CCCCN1S(=O)(=O)CCNC(=O)c1ccccc1` (configuration not stated): “inactive”. The result for `C/C(Cl)=C\Cn1c(Nc2cccc(C)c2)nc2c1c(=O)n(C)c(=O)n2C` reads 9.2 µM (active); that for `CCN(CC)C(=O)[C@H]1C[C@H](CC(=O)NCC23CC4CC(CC(C4)C2)C3)C(=O)N2CCc3c([nH]c4cc(CCC(=O)N(C)C)ccc34)[C@]12C`, “inactive”; that for `O=C(CSc1nc2nccnc2c(=O)n1Cc1cccs1)Nc1ccccc1F`, “inactive”. For `NS(=O)(=O)c1ccc(CCNc2nc(C(F)(F)F)nc3ccccc23)cc1`, the Potency is 11.6 µM (active).

Turning to `CCOc1ccccc1NC(=O)c1cc(S(=O)(=O)N2CCC3(CC2)OCCO3)ccc1F`, the Potency result is “inactive”. Take `COCCn1c(SCC(=O)Nc2ccc3c(c2)CCC3)nc2ccccc2c1=O`: the Potency entry is “inactive”. On to `CCC1(CC)NC(=O)N(CC(=O)OCC(=O)c2cc(C)c(C)cc2C)C1=O`, for which the Potency entry is “inactive”.

In the case of `CC(Sc1nn(-c2ccc(Cl)cc2)c(=S)s1)C(=O)NCC1CCCO1` (configuration not stated), the Potency result was “inactive”. For `NS(=O)(=O)c1ccc(NC(=O)COC(=O)c2cc3ccccc3oc2=O)cc1`, the Potency entry is “inactive”. `C=CCn1c(SCc2c(C(=O)OC)sc(N)c2C(=O)OC)nnc1-c1ccc(Cl)cc1`: the Potency was 23.1 µM (active). Consider `CNC(=O)c1ccc(NC(=O)c2cccc(C(F)(F)F)c2)cc1`, for which the Potency entry is “inactive”. Consider `Cc1cccc2cc(CN(Cc3nnnn3Cc3ccccc3)C3CCCC3)c(=O)[nH]c12`, for which the Potency is 20.6 µM (active). Next, `CC(Oc1ccccc1)C(=O)Nc1oc(-c2ccco2)c(-c2ccco2)c1C#N` (configuration not stated): “inactive”; `COc1ccccc1/C=C1\SC(=O)N(CCC(=O)N(C)C2CCS(=O)(=O)C2)C1=O` (configuration not stated): “inactive”; `COc1ccc(NS(=O)(=O)c2ccc(C)c(C(=O)N(C)Cc3ccc(OC)cc3OC)c2)cc1`: “inactive”. Regarding `CC(=O)c1cccc(NC(=O)c2ccncc2)c1`, the Potency result was “inactive”. As for `COc1ccc(C(=O)C2CCCN(S(=O)(=O)c3cccc(C)c3)C2)c(C)c1` (configuration not stated), the Potency result was “inactive”. Next, `COc1ccc(C2=NS(=O)(=O)N(C)C(C(=O)NC(C)c3ccccc3)=C2)cc1` (configuration not stated): “inactive”; `COc1cc(CNCc2ccc3c(c2)OCO3)c([N+](=O)[O-])cc1OC`: “inactive”; `COc1ccc(-c2c(C#Cc3ccsc3)c3cc(-c4ccc(CN5CCOCC5)cc4)ccc3n2C)cc1`: “inactive”.

In the case of `CCOc1ccccc1-c1cc(C(=O)N2CCOCC2)c2ccccc2n1`, the Potency entry is “inactive”. In the case of `Cc1ccn2cc(C(=O)NC3CCN(Cc4ccccc4)CC3)nc2c1`, the Potency is 20.6 µM (active). On to `COc1ccc(CCNC(=O)C2CCCN(Cc3nc(-c4cccc(Cl)c4)oc3C)C2)cc1OC` (configuration not stated), for which the Potency is 10 µM (active). As to `CN(C)C(=O)CCc1ccc2c3c([nH]c2c1)[C@]1(CCC2CCCC2)[C@@H](C(=O)N2CCOCC2)C[C@H](CC(=O)NCc2ccco2)C(=O)N1CC3`, the Potency result is “inactive”. In the case of `O=C(c1cc2ccccc2o1)N1CCN(S(=O)(=O)c2ccc(Cl)s2)CC1`, the Potency was 16.4 µM (active).

With `CC1=NN(Cc2ccccc2)C(=O)/C1=C/c1ccc(N(C)C)cc1`, the Potency entry was “inactive”.

Consider `c1ccc2c(c1)OCC(CNc1ncnc3nc[nH]c13)O2` (configuration not stated), for which the Potency entry was “inactive”. Regarding `COc1cccc2cc(C(=O)NCc3ccc(C)cc3)c(=N)oc12`, the Potency result was “inactive”. Consider `Cc1nnc(N/N=C/C2CC=CCC2)[nH]c1=O` (configuration not stated), for which the Potency result is “inactive”. In the case of `COC(=O)CNC(=O)c1cc(-c2ccncc2)nc2ccccc12`, the Potency result is “inactive”. With `COc1ccc(-c2oc(/N=C/N3CCCC3)c(C#N)c2-c2ccc(OC)cc2)cc1`, the Potency entry is “inactive”. For the compound `CC1C(=O)C(C)C(c2ccc(O)cc2)NC1c1ccc(O)cc1` (configuration not stated), the Potency entry is “inactive”. Turning to `Cc1nc(N2CCN(c3ccccn3)CC2)c2c(C)c(C(=O)Nc3ccc(F)c(Cl)c3)sc2n1`, the Potency is 3.26 µM (active).

Consider `Cc1ccc(S(=O)(=O)Nc2ccc(F)c(S(=O)(=O)N3CCOCC3)c2)cc1`, for which the Potency result was “inactive”. `Cc1cc(C)c2cc(CN(Cc3nnnn3Cc3ccc(F)cc3)C3CCCC3)c(=O)[nH]c2c1`: the Potency entry is “inactive”. As to `CC(=O)c1c(C)oc2ccc(NS(=O)(=O)c3ccc(C(=O)O)cc3)cc12`, the Potency result is “inactive”.

In the case of `Cc1ccc(-c2ccc(=O)n(Cc3ccc(F)cc3Cl)n2)cc1`, the Potency entry is “inactive”. As for `COc1ccc(C)cc1Nc1nc(C)nc2c1oc1ccccc12`, the Potency is 5.17 µM (active). For the compound `O=C1C=C(c2cccc(Cl)c2)C[C@@H](c2ccc(F)cc2)C1`, the Potency result is “inactive”.
